Test results taken from PubChem BioAssay AID1076 (NMMLSC, 2008).
Calls of active or inactive are those of the source.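 The calls were made as follows: active = cell event count below 40, meaning activity score above 60 where score is 100 minus count; inactive = the rest.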

Assay: cytotoxicity in LNCaP prostate cells – cell-based, cell event count, single point, cytotoxicity control for prostate differentiation activator project, confirmation (AID 1076);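 also: counts scatter-gated live cells after medium removal discards detached dead cells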
Conditions: LNCaP cell loss, flow cytometry event count, 4 d, stronger effect = lower value

| Compound | cell event count (at 100 µM) | cell event count (event count, at 10 µM) |
| --- | --- | --- |
| CN(C)c1ccc(CNC2CC(C)(C)NC(C)(C)C2)cc1 | 130 (inactive) | 186 |
| Cn1c(=O)cc(OCC(=O)NCCCN2CCN(c3cccc(Cl)c3)CC2)c2ccccc21 | 10 (inactive) | 280 |
| OCc1nc2ccccc2n1CCCOc1ccccc1 | 178 (inactive) | 156 |
| CCSc1nnc(Cn2c(=O)sc3ccccc32)n1-c1ccccc1C | 249 (inactive) | 171 |
| COc1ccc(S(=O)(=O)CCC(=O)O)cc1 | 153 (inactive) | 47 |
| c1ccc(OCCCn2nnc(-c3cccnc3)n2)cc1 | 123 (inactive) | 126 |
| Cc1ccccc1-c1nc(CN2CCCC(C(=O)NCCCN3CCOCC3)C2)c(C)o1 (stereo unspecified) | 145 (inactive) | 175 |
| Cc1ccccc1Cn1cnc2c(cnn2C(C)(C)C)c1=O | 13 (inactive) | 85 |
| CCN1CCN(c2cc(C)c3cc(NC(=O)c4ccc(Br)o4)ccc3n2)CC1 | 36 (inactive) | 233 |
| CN1CCN(CCCNC(=O)c2cc3c(-c4ccc(Cl)cc4)nn(C)c3s2)CC1 | 7 (inactive) | 146 |
| CCN1CCN(CCNC(=O)C2CCN(Cc3nc(-c4ccc(Cl)cc4)oc3C)CC2)CC1 | 38 (inactive) | 378 |
| CN1C(=O)c2ccc(S(=O)(=O)c3ccc(C(=O)O)cc3)cc2C1=O | 195 (inactive) | 166 |
| CCOC(=O)N1CCN(CC(=O)Nc2cc(C)nn2-c2nc3ccccc3s2)CC1 | 259 (inactive) | 245 |
| CCOc1ccc(OCC)c(NC(=O)C2CCCN(S(=O)(=O)c3c(C)noc3C)C2)c1 (stereo unspecified) | 187 (inactive) | 260 |
| O=C(NCCCN1CCN(c2ccc(F)cc2)CC1)c1cccc(N2CCCC2=O)c1 | 206 (inactive) | 263 |
| Cc1ccccc1-c1nc(CN2CCC(C(=O)NCCCN3CC(C)CC(C)C3)CC2)c(C)o1 (stereo unspecified) | 11 (inactive) | 102 |
| CCOc1ccccc1NC(=O)c1nc[nH]c1C(=O)Nc1ccccc1OCC | 20 (inactive) | 248 |
| Cc1ccc2c(c1)-c1c(cnn1CC(=O)Nc1ccccc1N1CCN(C)CC1)CO2 | 73 (inactive) | 142 |
| CCOC(=O)N1CCN(C(=O)C2CCCN(Cc3nc(-c4ccc(Cl)cc4)oc3C)C2)CC1 (stereo unspecified) | 10 (inactive) | 126 |
| COc1ccc(CCNC(=O)C2CCN(Cc3nc(-c4ccccc4F)oc3C)CC2)cc1OC | 524 (inactive) | 478 |
| O=C(NCC(c1cccnc1)N1CCOCC1)c1cccc(Cl)c1 (stereo unspecified) | 175 (inactive) | 94.5 |
| CCOc1cccc(-c2nnc3n2N=C(c2cc(OC)ccc2OC)CS3)c1 | 3 (inactive) | 136 |
| CC(C)CCNC(=O)C1CCN(c2nc3ccccc3o2)CC1 | 73 (inactive) | 110 |

| Compound | cell event count (at 100 µM) | cell event count (event count, at 10 µM) |
| --- | --- | --- |
| CCN(CC)CCNC(=O)c1ccc(N2CCCCC2)c(NS(=O)(=O)c2ccc(C)cc2)c1 | 17 (inactive) | 197 |
| CCCOc1ccccc1C1CC(=O)Nc2cc3c(cc21)OCO3 (stereo unspecified) | 6 (active) | 56 |
| CCN1CCN(C(=O)C2CCN(Cc3nc(-c4cccc(Cl)c4)oc3C)CC2)CC1 | 12 (inactive) | 192 |
| CCC(C(=O)Nc1ccccc1OC)n1c(C(=O)OC)cc2ccsc21 (stereo unspecified) | 41 (inactive) | 270 |
| CCOc1nc(-c2ccccc2O)nc2ccccc12 | 252 (inactive) | 250 |
| Cc1cc2c(=O)n(CC(=O)N3CCN(c4ccccc4)CC3)cnc2s1 | 184 (inactive) | 170 |
| O=C(c1ccc2c(c1)OCCO2)N1CCCCC1 | 65 (inactive) | 81.5 |
| Cc1ccc(Nc2cc(=O)n(C3CCCCC3)c(=O)[nH]2)cc1C | 3 (active) | 62.5 |
| CCN(CCNC(=O)C1CCCN(Cc2nc(-c3ccc(OC)cc3)oc2C)C1)c1ccccc1 (stereo unspecified) | 18 (inactive) | 146 |
| COCCn1cc(C(=O)N2CCCC(C)C2)c2c3ccccc3n(C)c2c1=O (stereo unspecified) | 180 (inactive) | 176 |
| Cc1ccccc1-c1nc(CN2CCC(C(=O)O)CC2)c(C)o1 | 217 (inactive) | 207 |
| COc1ccc(N2CCN(CCCNC(=O)C3(S(=O)(=O)c4ccc(Cl)cc4)CC3)CC2)cc1 | 93 (inactive) | 136 |
| Cc1oc(-c2ccc(Cl)cc2)nc1CN1CCCC(C(=O)NCc2ccccn2)C1 (stereo unspecified) | 34 (inactive) | 168 |
| Cn1c(=O)n(C)c2cc(CN3C(=O)OC(C)(C)C3(C)O)ccc21 (stereo unspecified) | 211 (inactive) | 145 |
| COc1ccc(C(CC(=O)O)NC(=O)Cc2ccccc2)cc1 (stereo unspecified) | 186 (inactive) | 66.5 |
| CCc1ccc(-c2nc(CN3CCC(C(=O)NCc4ccccc4OC)CC3)c(C)o2)cc1 | 49 (inactive) | 190 |
| Cc1ccccc1CN1CCN(CC(=O)NCCCN2CCN(c3ccc(F)cc3)CC2)C1=O | 241 (inactive) | 195 |
| Cc1oc(-c2ccccc2F)nc1CN1CCC(C(=O)NCc2cccs2)CC1 | 107 (inactive) | 214 |
| Cc1oc(-c2ccc(Cl)cc2)nc1CN1CCC(C(=O)NCc2ccco2)CC1 | 178 (inactive) | 174 |
| CCOC(=O)N1CCN(S(=O)(=O)c2ccc(C(=O)Nc3nc4ccccc4s3)cc2)CC1 | 145 (inactive) | 172 |
| O=C(C1CCN(S(=O)(=O)c2cccc3nsnc23)CC1)N1CC=C(c2ccccc2)CC1 | 27 (inactive) | 258 |
| Cn1nc(-c2ccc(Cl)cc2)c2cc(C(=O)NCCCN3CCOCC3)sc21 | 33 (inactive) | 184 |
| O=C(CCN1C(=O)COc2ccccc21)NCCCN1CCN(c2ccccc2F)CC1 | 186 (inactive) | 204 |

| Compound | cell event count (at 100 µM) | cell event count (event count, at 10 µM) |
| --- | --- | --- |
| CCOC(=O)c1c(NCc2ccc3c(c2)OCO3)c2ccccc2[nH]c1=O | 39 (inactive) | 357 |
| C=CCn1cc(C(=O)N2CCN(C)CC2)c(=O)c2cc(S(=O)(=O)N3CCCC3)ccc21 | 168 (inactive) | 118 |
| Oc1ccccc1CNc1nc2ccccc2n1CCN1CCCCC1 | 44 (inactive) | 176 |
| COc1ccc(-n2nnnc2SCC(=O)c2ccc(O)c(O)c2)cc1 | 9 (inactive) | 205 |
| COc1ccc(-n2c3c(cc(C(=O)N4CCC(C)CC4)c2=O)C(=O)CC(C)(C)C3)cc1 | 115 (inactive) | 93 |
| CCc1ccc(-c2nc(CN3CCCC(C(=O)O)C3)c(C)o2)cc1 (stereo unspecified) | 153 (inactive) | 123 |
| Cc1nc(NCCNC(=O)c2ccco2)c2c(C)c(C)sc2n1 | 83 (inactive) | 170 |
| Cc1ccc(Cn2ccc(NC(=O)c3cc(-c4ccc(Br)cc4)on3)n2)cc1 | 257 (inactive) | 132 |
| CCOC(=O)C1CCN(S(=O)(=O)c2ccc(-c3nc4ccccc4s3)s2)CC1 | 70 (inactive) | 136 |
| Cc1ccccc1-c1nc(CN2CCC(C(=O)NCCCN3CCOCC3)CC2)c(C)o1 | 38 (inactive) | 126 |
| COc1ccc(N2CCN(CCCNC(=O)C3CCCN(S(=O)(=O)c4cnc[nH]4)C3)CC2)cc1 (stereo unspecified) | 31 (inactive) | 92.5 |
| Cn1c(C(=O)NCCC2=CCCCC2)cc2c(=O)n3ccccc3nc21 | 191 (inactive) | 132 |
| CCOC(=O)N1CCN(C(=O)C2CCN(Cc3nc(-c4ccccc4C)oc3C)CC2)CC1 | 111 (inactive) | 244 |
| Cc1ccccc1-c1nc(CN2CCC(C(=O)N3CCN(c4ccccn4)CC3)CC2)c(C)o1 | 73 (inactive) | 190 |
| COc1ccc(-c2noc(CCC(=O)NCCCN3CCC(C)CC3)n2)cc1 | 63 (inactive) | 136 |
| CC1CCCCN1CCNC(=O)c1cc2c(-c3ccccc3F)nn(C)c2s1 (stereo unspecified) | 255 (inactive) | 384 |
| Cc1ccc(OCC(O)Cn2c(=N)n(CCN3CCCCC3)c3ccccc32)cc1 (stereo unspecified) | 13 (inactive) | 96 |
| COc1ccc(/C=N/c2nc3ccccc3n2C)cc1OC | 90 (inactive) | 35.5 |
| CCOc1cccc2cc(-c3cn4cc(C)ccc4n3)c(=O)oc12 | 267 (inactive) | 300 |
| O=C1CCCc2c1cc(C(=O)NC1CCSC1=O)c(=O)n2-c1ccccc1 (stereo unspecified) | 253 (inactive) | 155 |
| Cn1c(C(=O)NCCCN2CCN(c3ccccc3F)CC2)cc2c(=O)n(C)c3ccccc3c21 | 5 (inactive) | 170 |
| CCc1ccc(-c2nc(CN3CCC(C(=O)NCCc4ccc(OC)c(OC)c4)CC3)c(C)o2)cc1 | 17 (inactive) | 204 |
